# High-throughput results as filed in PubChem BioAssay.
# Only some compounds are listed: those with a hit (about 7.4% of all), similar ones and a draw of the others.
# SMN2 splice up: enhancers of SMN2 splice variant expression. HEK293 SMN2-luciferase splicing reporter, luminescence, 30-36 h. Potency, µM (titrated, usually from 46.1 µM), actives largely listed as activators. 2.8% of 210,000 active. AID 1458; note: nearly all actives have a fitted effect of over 55% in size
#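 qHTS luciferase splicing reporter: luminescence rises when SMN2 exon 7 is included in transfected HEK293 cells. Compound exposure lasted 30-36 h at 37C, with 4.5 mM final sodium butyrate as control, followed by a ONE-Glo read.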
# NPC1 prom act: activates the NPC1 promoter; Huh7 NPC1 promoter luciferase reporter, 24 h; Potency, µM (series often up to 9.22 µM), hits mostly activators; 2.4% of 320,000 active; AID 485313; note: nearly all actives have a fitted effect of over 60% in size
#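 Cells: Huh7 expressing luciferase under the NPC1 promoter, 1500/well. Seeded 2 h, compound added, incubated 24 h at 37 °C. Luciferase reagent, 10 min ambient, then luminescence.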
# Rab9 promoter act: activators of Rab9 promoter; Huh7 Rab9 promoter-luciferase reporter, luminescence, 24 h; Potency, µM (titrated, usually from 9.22 µM), most hits filed as activators; 2.8% of 320,000 active; note: nearly all actives have a fitted effect of over 60% in size
#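 Rab9 promoter-driven luciferase in stably transfected Huh7 cells; 1500 cells/well rested 2 h, exposed to compound in DMSO for 24 h at 37 °C, 5% CO2. Luminescence read 10 min after adding luciferase reagent at ambient temperature.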
# FLuc counter: counter-screen for miR-21 project: firefly luciferase inhibitors or activators; Potency, µM (titrated, usually from 57.5 µM), actives largely listed as inhibitors; 6.9% of 360,000 active; P08659; purified FLuc, Km substrates, luminescence inhibition; note: nearly all actives have a fitted effect of over 55% in size
# Target sequence (P08659 whole entry, looked up): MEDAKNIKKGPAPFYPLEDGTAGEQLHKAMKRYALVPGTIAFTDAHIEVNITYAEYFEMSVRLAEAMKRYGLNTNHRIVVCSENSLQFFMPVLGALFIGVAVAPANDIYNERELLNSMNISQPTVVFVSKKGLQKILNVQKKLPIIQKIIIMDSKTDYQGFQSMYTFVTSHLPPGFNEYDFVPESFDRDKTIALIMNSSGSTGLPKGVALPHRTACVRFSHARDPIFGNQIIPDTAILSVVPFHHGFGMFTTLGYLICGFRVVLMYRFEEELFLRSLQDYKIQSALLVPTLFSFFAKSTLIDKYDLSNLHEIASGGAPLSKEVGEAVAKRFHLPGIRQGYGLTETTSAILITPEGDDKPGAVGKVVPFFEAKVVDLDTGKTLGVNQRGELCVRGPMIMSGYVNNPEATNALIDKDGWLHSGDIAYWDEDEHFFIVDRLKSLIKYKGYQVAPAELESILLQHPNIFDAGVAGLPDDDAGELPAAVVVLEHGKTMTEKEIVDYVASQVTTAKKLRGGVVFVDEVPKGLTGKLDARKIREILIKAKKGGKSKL
#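 Purified P. pyralis luciferase, 10 nM final, with Km-level 10 uM D-luciferin and 10 uM ATP in 50 mM Tris acetate pH 7.5, 10 mM Mg acetate, 0.01% Tween-20, 0.05% BSA; 6-point qHTS titration about 60 µM downward; luminescence read.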
# ELG1 genotox: inducers of genotoxicity in HEK293T ELG1-luciferase cells; HEK293T ELG1-luciferase reporter, luminescence, 16 h; AID 504466; 1.3% of 330,000 active; Potency, µM (highest dose often 46 µM), most hits filed as activators; note: nearly all actives have a fitted effect of over 60% in size
#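 Quantitative HTS format in 1536-well plates. HEK293T ELG1-luciferase reporter cells receive test compound and are incubated 16 hr at 37 °C, 5% CO2; ONE-Glo added, 30 min room temperature, then luminescence read.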
# Numbers stand for hits; 0 = inactive; ? = inconclusive; - = no result shown; [ ] = remark or other dose. Calls come from the whole dose curve; as a rule, active = well fitted curve in the direction sought with a large enough effect; inconclusive = small, poorly fitted or top-dose-only effect, or another doubt; inactive = no such curve, though single readings can be large; an effect the other way counts as inactive or inconclusive.
SMILES,SMN2 splice up,NPC1 prom act,Rab9 promoter act,FLuc counter,ELG1 genotox
Cc1ccc(-n2ncc3c(NCCCN4CCOCC4)ncnc32)c(C)c1,0,0,0,0,0
CCCCN(C)C(=O)c1cc2cc3cc(OC)ccc3nc2o1,?,?,3.55µM,13.5µM,0
COc1ccccc1-c1ccc(SCc2ccc(C)cc2)nn1,0,0,0,15µM,0
Cc1coc2c1c(C)cc1oc(=O)c(CC(=O)NCc3ccc(Cl)cc3)c(C)c12,0,-,-,0,-
CCOc1cc(CNC(=O)c2ccc(NC(=O)c3nsc4ccccc34)cc2)ccc1OC,-,-,-,3.01µM,-
CC(C)C(=O)Nc1nc2cc3c(cc2s1)OCO3,0,?,?,13.5µM,18.4µM
O=C(Nc1nnc(C2CCCCC2)s1)c1cccs1,14µM,2.2µM,2.8µM,4.8µM,?
Cc1cc(C)nc(NC(=O)CSc2nc3ccccc3s2)n1,0,?,3.16µM,12µM,5.8µM
O=C1N(Cc2cccc(C(F)(F)F)c2)c2ccccc2S(=O)(=O)N1c1cccc(Cl)c1,-,-,-,0,-
Cc1cc(NC(=O)c2ccc3c(c2)OCO3)ccc1NC(=O)c1ccccc1,-,0,0,?,?
COc1ccc(C(=O)/C=C/Nc2c(C)n(C)n(-c3ccccc3)c2=O)c(OC)c1,0,0,0,0,0
O=C(NNC1=C(C(=O)C(F)(F)F)CCC1)c1ccccc1O,0,0,0,27µM,0
COc1ccc(CNc2nc3c(-c4ccc(C)cc4)nnn3c3ccccc23)cc1,0,-,-,0,-
COc1cc(C2Nc3ccccc3-c3nnc(SCc4ccc(C)cc4)nc3O2)cc(OC)c1O (stereo not drawn),0,-,-,?,-
COc1ccccc1-c1nn2c(-c3ccco3)nnc2s1,0,?,?,5.36µM,18.4µM
NS(=O)(=O)c1ccc(-c2ccc(/C=C3\C(=O)Nc4ccccc43)o2)cc1,-,0,0,0,0
O=C(N=Nc1c(O)[nH]c2ccccc12)c1ccco1,-,3.5µM,2µM,5.4µM,?
COc1cc(NC(=O)CSc2ccc(-c3sc(-c4ccccc4)nc3C)nn2)cc(OC)c1,-,-,-,0,-
CCc1ccc(-n2nc(CO)c(C(=O)NCCCc3ccccc3)n2)cc1,0,-,-,0,-
O=C(COc1cccc(NC(=O)c2cccs2)c1)c1ccc(F)cc1,0,0,0,23.9µM,0
O=C(N/N=C/c1cccnc1)C(O)(c1ccccc1)c1ccccc1,0,0,0,0,0
O=C(Nc1ccc(F)cc1F)c1ccc2c(=O)n3c(nc2c1)CCC3,-,1.1µM,1.1µM,11µM,?
CCCCNC(=O)Nc1nc2ccc(CC)cc2s1,?,?,?,6.75µM,?
CCC(=O)Nc1cccc(NC(=O)COc2ccc(OC)cc2)c1,0,0,0,15µM,?
COc1ccccc1C(=O)N1CCc2ccccc21,0,0,0,0,0
SMILES,SMN2 splice up,NPC1 prom act,Rab9 promoter act,FLuc counter,ELG1 genotox
COc1ccc2c(c1)O[C@H](c1ccc3c(c1)OCO3)[C@@H](OC(=O)Nc1ccc(OC(F)F)cc1)C2=O,0,-,-,-,-
O=C(N/N=C/c1ccc(Cl)cc1)c1ccc2c(c1)OCO2,-,0,0,3.4µM,?
CN1CCN(/N=C/c2ccc(OCc3ccccc3)cc2)CC1,-,3.5µM,2.8µM,9.5µM,?
Cc1cccc(C(=O)Nc2cccc(C(=O)Nc3cc(C)ccn3)c2)c1,-,0,0,26.9µM,0
Nc1nc(NC(=O)c2ccc(Cl)cc2)nn1-c1ccccc1,0,0,0,19µM,0
O=C(N/N=C/c1ccc(Cl)c([N+](=O)[O-])c1)c1ccc2nc[nH]c2c1,0,0,0,?,0
CCOc1ccccc1CNC(=O)CCc1c(C)nn(-c2ccc(N3CCCCC3)nn2)c1C,-,-,-,0,-
O=C(O)COc1ccc(/C=N/NC(=O)/C(=C/C=C/c2ccccc2)NC(=O)c2ccccc2)cc1,-,0,0,21µM,0
CNc1ccccc1C(=O)OCC(=O)c1ccc(F)cc1,0,0,0,5.36µM,0
OC[C@@H]1O[C@@H](N2CCN([C@@H]3O[C@@H](CO)[C@@H](O)[C@H](O)[C@H]3O)CC2)[C@@H](O)[C@H](O)[C@H]1O,0[9.22 µM],-,-,-,-
COc1cc(C=O)ccc1OCc1cccc(Br)c1,14µM,0,0,7.6µM,?
COc1ccc(/C=C/C(=O)O)cc1,-,-,-,-,0
O=C(/C=C/c1ccc(Cl)cc1Cl)c1nc2ccccc2[nH]1,0,0,0,0.24µM,0
O=C(c1cn(-c2ccccc2)nc1-c1ccc(Cl)cc1)N1CCOCC1,0,0,0,?,0
C=CCc1c(C)nc2nc(SCC(=O)Nc3ccc(OCC)cc3)nn2c1C,-,-,-,0,-
COc1cc(OC)c(OC)cc1/C=N/NC(=O)c1ccc2nc[nH]c2c1,-,0,0,11µM,0
O=C(COCc1cc(-c2cccs2)on1)Nc1ccc(OC(F)(F)F)cc1,-,-,-,0,-
COc1cccc(/C=C2/SC(=O)N(C)C2=O)c1OCc1ccc(C(=O)O)cc1,-,0,0,0,0
Cc1ccnc(NC(=O)c2cccc(NC(=O)Cc3ccccc3)c2)c1,-,0,0,?,0
Cc1nnc(SCC(=O)Nc2sccc2C(N)=O)s1,-,0,0,0,0
O=C(CC(Nc1ccccc1Cl)C(=O)O)c1ccccc1 (stereo not drawn),0,0,0,4.78µM,2.91µM
O=C(Nc1cccc(Cl)c1)Nc1sccc1-c1nc2ccccc2s1,-,0,0,13.5µM,0
O=[N+]([O-])c1ccc(-c2csc(N3CCCCCC3)n2)cc1,-,?,?,12µM,0
O=C(O)c1cc(-c2ccccc2)nc2ccccc12,0,0,0,23.9µM,0
CCOC(=O)N1CCN(C(=O)CSCc2ccccc2)CC1,11µM,?,?,?,0
